Test results from PubChem BioAssay AID686971 (National Center for Advancing Translational Sciences (NCATS), 2013).
In all, about 360,000 compounds went through this assay and about 7,500 (2.1%) were called active. Another 8% or so got no clear call; they are omitted. Calls follow the shape of the dose curve; as a rule, active = well fitted cell-killing curve with a large enough effect; inconclusive = small, poorly fitted or top-dose-only effect, or effect the other way, or another doubt; inactive = no such curve, though single readings can be large or run the other way. This excerpt belongs to a sample that is enriched for actives.

test: qHTS for induction of synthetic lethality in tumor cells producing 2HG: qHTS for the HT-1080-IDH1KD cell line; conditions: HT-1080 IDH1 knockdown viability, ATP luminescence, 48 h; series mostly up to 46.1 µM; activity, negative = toxicity: at the top concentration;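 as to activity, negative = toxicity: 0% = DMSO wells and -100% = cell-free medium wells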
Procedure, shortened: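 Cytotoxicity counter-line: IDH1KD HT-1080, 48 h, CellTiter-Glo. Curves classed by r2, magnitude and activity.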
Potency is read from the fitted curve at half-maximal effect.

SMILES | activity, negative = toxicity | Potency
C[C@@H]1CN([C@H](C)CO)C(=O)CCCn2cc(nn2)CO[C@H]1CN(C)S(=O)(=O)c1ccc(Oc2ccccc2)nc1 | -8.17% (inactive) | 
Oc1c(Cl)cc(Cl)cc1/C=N/c1ncn[nH]1 | 11.8% (inactive) | 
COc1ccc(C(CCN(Cc2ccc(OC)c(OC)c2)C(=O)CCl)c2ccccc2)cc1 (centres undefined) |  | 16.4 µM (active)
Brc1ccc2c(c1)[C@H]1OCC[C@H]1[C@@H](c1cccs1)N2 |  | 9.2 µM (active)
O=C(COC(=O)CCc1c[nH]c2ccccc12)Nc1cccc(Cl)c1 | -0.919% (inactive) | 
COc1ccc(NC(=O)CCNC(=O)Cn2cnc3sc4c(c3c2=O)CCCC4)cc1OC | 1.16% (inactive) | 
Cc1ccc(CN2CCC(n3nccc3NC(=O)CCCc3ccccc3)CC2)o1 | -3.69% (inactive) | 
COC(=O)[C@@]12C[C@@H](CC(=O)N3CCCCC3)C(=O)N(Cc3ccc4c(c3)OCO4)C1=CCC(C)(C)C2 | -23.6% (inactive) | 
CS(=O)(=O)/C(C#N)=C/c1cccn1S(=O)(=O)c1ccc([N+](=O)[O-])cc1 | -6.02% (inactive) | 
CSc1nc2ccc(NC(=O)c3c(F)cccc3F)cc2s1 | -17.3% (inactive) | 
O=C(Nc1cccc(C(=O)O)c1)/C(=C\c1ccccc1)NC(=O)c1ccc(Br)o1 | 2.12% (inactive) | 
COc1cc(C(=O)N2CCOC23CCN(Cc2ccccc2)CC3)cc(OC)c1OC | 7.44% (inactive) | 
O=C(Nc1nnc(C2CC2)s1)c1ccccn1 |  | 5.01 µM (active)
O=[N+]([O-])c1ccccc1/C=C/CN1CCCC(CO)C1 (centres undefined) | -11.4% (inactive) | 
CC1(C(=O)NS(=O)(=O)c2ccccc2)CCN1C(=O)C/C=C/c1ccccc1 (centres undefined) | 24% (inactive) | 
Cc1cc(C)c2cc(C#N)c(N3CCNCC3)nc2c1 | 1.86% (inactive) | 
O=C(COC(=O)c1ccccc1C(=O)N1CCN(c2ccccc2)CC1)NCc1ccccc1 | -1.4% (inactive) | 
CN(C)CCOCCOc1ccc(Cl)c2ccccc12 |  | 20.6 µM (active)
CCNC(=O)C1(C)CCN(C(=O)c2ccccc2)C1 (centres undefined) | 4.67% (inactive) | 
COc1c(C)cc(C(O)c2ncc(-c3cccc(C(F)(F)F)c3)[nH]2)cc1C (centres undefined) | -15.2% (inactive) | 
COc1cc2nc(N3CCCN(C)CC3)nc(NC3CC3)c2cc1OC | -19% (inactive) | 
Cc1ccccc1C#CC1=CC(=O)CC(C)(C)C1 | -9.77% (inactive) | 
O=C(CN1CCCCCC1)N1c2ccccc2Sc2ccc(C(F)(F)F)cc21 |  | 11.2 µM (active)
Cc1ccc(S(=O)(=O)/N=C2\C=C(NS(=O)(=O)c3ccc(C)cc3)C(=O)c3ccccc32)cc1 | -6.93% (inactive) | 

SMILES | activity, negative = toxicity | Potency
CCOC(=O)N1CCN(C(=O)C[C@@H]2C[C@@]3(C(=O)OC)CCCCC=C3N(CCC3=CCCCC3)C2=O)CC1 | -21.7% (inactive) | 
O=C(CC(O)(C(F)(F)F)C(F)(F)F)Nc1ccc(Cl)c(Cl)c1 |  | 11.6 µM (active)
CC(C)Nc1nc(NCCOc2ccccc2Cl)c2sccc2n1 |  | 16.4 µM (active)
CCN1CCN(c2cc3nc(C)n(Cc4ccccc4)c(=O)c3cc2NC(=O)c2ccccc2F)CC1 |  | 20.6 µM (active)
CC(=NNC(N)=O)C1CC2CCC1CC2 (centres undefined) | 1.1% (inactive) | 
CCN(CC)CCCC(C)n1c2nc(=O)[nH]c(=O)c-2nc2cc(Cl)ccc21 (centres undefined) |  | 16.4 µM (active)
O=C(COC(=O)CCc1c[nH]c(=O)[nH]1)Nc1ccccc1Cl | -0.0015% (inactive) | 
O=C(CCc1ccc(O)cc1)NN=Cc1cc(Br)ccc1O |  | 16.4 µM (active)
CCCNC(=O)c1cc(C2CCCCN2C(=O)OC)on1 (centres undefined) | 19.5% (inactive) | 
COC(=O)[C@]12CCCCC=C1N(CCC1=CCCCC1)C(=O)[C@H](CC(=O)N1CCSCC1)C2 | 1.87% (inactive) | 
Cc1[nH]n(C)c(=O)c1C(=O)c1c(-c2c(Cl)cccc2Cl)noc1C |  | 16.4 µM (active)
Cc1ccc(C(=O)Nc2ccc(NC(=O)c3cccs3)cc2)c(C)c1 |  | 16.4 µM (active)
Cc1cc(C)n(-c2nc(C(F)(F)F)nc3ccccc23)n1 | -13% (inactive) | 
O=C(NNC(=O)C1CCC1)c1ccccc1 | 4.36% (inactive) | 
C=CCNc1nc(N)c([N+](=O)[O-])c(NC2CCCCC2)n1 | -6.58% (inactive) | 
O=C(COC(=O)c1ccc(S(=O)(=O)N2CCCCCC2)cc1)Nc1ccccc1C(F)(F)F | -2.66% (inactive) | 
O=[N+]([O-])c1ccccc1/C=C/CN1CCC(O)CC1 | -1.05% (inactive) | 
CC1(Oc2ccc(Cl)cc2)CCN(Cc2csc3ccccc23)C1 (centres undefined) | 14.1% (inactive) | 
CSc1ccc(CN2CCC2(C)C(=O)Nc2ccc(C)c(O)c2)cc1 (centres undefined) | 1.83% (inactive) | 
COC(=O)[C@]12CCCCC=C1N(Cc1ccco1)C(=O)[C@H](CC(=O)NCCCCc1ccccc1)C2 | -14% (inactive) | 
CCCCC[C@H](C)N1C[C@@H](COCc2ccccc2)Oc2cc(N3CC[C@@H](N(C)C)C3)ccc2S1(=O)=O |  | 18.4 µM (active)
Cc1cccc(OCC(=O)NCCNC(=O)c2cccnc2)c1 | -4.95% (inactive) | 
Oc1ccccc1N1CCN(C(=S)NCc2ccccc2)CC1 | -18.5% (inactive) | 
CSc1ccccc1-c1nnc(-c2ccc(Cl)cc2)o1 | -1.6% [at 9.24 µM] (inactive) | 

SMILES | activity, negative = toxicity | Potency
Cc1ccc(S(=O)(=O)N[C@H]2CCC[C@@H]2O)cc1 | 21.9% (inactive) | 
COC(=O)COc1cccc2c(=O)n(CC(=O)NCCc3ccc(OC)c(OC)c3)ccc12 | 8.42% (inactive) | 
O=C(COc1ccc(Cl)cc1Cl)N/N=C/c1ccccn1 | -20% (inactive) | 
CCC(c1nc2ccccc2[nH]1)n1c(=O)c(-c2cccs2)nc2ccccc21 (centres undefined) | -15.1% (inactive) | 
COc1ccc(S(=O)(=O)NC(=O)C2(C)CCN2C(=O)COc2ccc(Cl)cc2)cc1 (centres undefined) | 0% (inactive) | 
O=C(Nc1ccc2c(c1)OCCO2)C1c2ccccc2OCC(=O)N1Cc1ccccn1 (centres undefined) | 9.77% (inactive) | 
O=S(=O)(O)c1nc2ccccc2n1Cc1ccc(Cl)cc1Cl | -15.2% (inactive) | 
COc1ccc([C@H]2N[C@]3(CCCN(CC4CCCCC4)C3=O)[C@H]3C(=O)N(C)C(=O)[C@@H]23)cc1 | 12% (inactive) | 
COc1cccc(/C=N/NC(=O)c2[nH]nc3c2CCc2ccccc2-3)c1O |  | 3.66 µM (active)
O[C@@H]1C[C@H](c2ccccc2)N(Cc2cccs2)C[C@H]1n1cc(C2CC2)nn1 | 7.32% (inactive) | 
COc1cc2nc(N3CCCN(C)CC3)nc(NC(C)C)c2cc1OC | -17.8% (inactive) | 
Fc1cccc(Cc2c(-c3ccc(Cl)cc3)nc3ccc(Cl)cn23)c1 | -10.1% (inactive) | 
Cc1noc(C)c1NC(=O)N(C)C[C@@H]1Oc2cc(Br)ccc2S(=O)(=O)N([C@@H](C)CO)C[C@H]1C | 0.461% (inactive) | 
Cc1cn([C@H]2C[C@H](O)[C@@H](CNC(=O)[C@H](N)Cc3cccnc3)O2)c(=O)[nH]c1=O | 3.58% (inactive) | 
COc1ccc(CC(=O)N/N=C/c2cc([N+](=O)[O-])cc(Br)c2O)cc1 | 3.84% (inactive) | 
CC1CN(C(=O)c2ccc([N+](=O)[O-])s2)CC(C)O1 (centres undefined) | 2.25% (inactive) | 
CN(c1ccccc1)S(=O)(=O)c1ccc(Cl)c(C(=O)NCCc2c[nH]c3ccccc23)c1 | -8.58% (inactive) | 
O=C(CSc1nc2cccc(F)c2c(=O)n1-c1ccccc1)Nc1ccc2c(c1)CCC2 | 18.2% (inactive) | 
COc1ccc(-c2ccc(CN3C(C(C)C)C(=O)N(Cc4cn(CC5CCCCC5)nn4)CCS3(=O)=O)cc2)cn1 (centres undefined) | -3.81% (inactive) | 
CCn1cc(CN2CCC(C(=O)Nc3cccc(-c4cccc(Cl)c4)c3)CC2)c(C)n1 |  | 20.6 µM (active)
CC(OC(=O)c1ccc(NC(=O)CC#N)cc1)C(=O)Nc1ccc(S(=O)(=O)N2CCCC2)cc1 (centres undefined) | -9.1% (inactive) | 
CN1OC[C@@H]2CN(S(=O)(=O)c3cccc4ccccc34)[C@H](c3ccc(N4CCCCC4)cc3)C[C@@H]21 | -11.5% (inactive) | 
CCC(C)C(CO)NC(=O)/C=C/[C@H]1O[C@@H](n2cnc3c(NC(=O)c4ccccc4)ncnc32)[C@H](O)[C@@H]1O (some centres undefined) | -2.07% (inactive) | 
CN(C)c1nc(=Nc2cccc(Cl)c2)ss1 | -2.12% (inactive) | 

SMILES | activity, negative = toxicity | Potency
CC(=O)c1ccc(-c2cnc3c(NC=O)cc(-c4cccc(NS(C)(=O)=O)c4)cn23)cc1 |  | 8.2 µM (active)
CCCn1c(N)c(C(=O)CSc2nnc(Cc3cccs3)n2C2CC2)c(=O)[nH]c1=O | 8.77% (inactive) | 
Cn1nccc1NC(=O)Nc1ccc(OC(F)(F)F)cc1 | -2.7% (inactive) | 
COC(=O)c1ccc2nc(-c3ccc(C)cc3)c(Cc3ccc(OC)cc3C)n2c1 | -0.222% (inactive) | 
CCOC(=O)C1CCN(c2c(Nc3cc(C)cc(C)c3)c(=O)c2=O)CC1 |  | 4.61 µM (active)
Cc1ccc(NC(=O)COC(=O)CN2CCSC2=O)cc1F | 2.76% (inactive) | 
COc1ccc(CNC(=O)CCn2cccc2)cc1 | 18% (inactive) | 
O=C(C(=O)N1CCC(c2ccccc2)CC1)c1ccccc1 | 15.4% (inactive) | 
CS(=O)(=O)Nc1cccc(C2=NN(C(=O)c3cccc(F)c3)C(c3cccs3)C2)c1 (centres undefined) | -23.8% (inactive) | 
Cc1noc(C)c1S(=O)(=O)N(C)C[C@H]1OCCCC[C@@H](C)Oc2ccc(NC(=O)CCCN(C)C)cc2C(=O)N([C@H](C)CO)C[C@@H]1C | 9.14% (inactive) | 
CCn1cc(CN2CCC(n3nccc3NC(=O)CCCc3ccccc3)CC2)c(C)n1 | -0.78% (inactive) | 
Cc1ccccc1S(=O)(=O)NC(=O)C1(C)CCN1C(=O)Cc1ccc(Cl)cc1Cl (centres undefined) | 26.8% (inactive) | 
C/C(COc1ccccc1)=N\NC(=O)c1nnn(-c2nonc2N)c1-c1ccc(C)cc1 | -8.96% (inactive) | 
O=C(NCCCN1CCOCC1)c1cn(-c2ccccc2)nc1-c1ccc(F)cc1 | 2.98% (inactive) | 
CCc1ccc(C2C(C#N)=C(N)Oc3n[nH]c(CC(=O)OC)c32)cc1 (centres undefined) | 9.47% (inactive) | 
COc1ccc(OC)c(C(O)c2ncc(-c3cccc(C(F)(F)F)c3)[nH]2)c1 (centres undefined) | 7.34% (inactive) | 
CC(=O)c1ccc(Nc2nc(C(N)c3ccccc3Cl)cs2)cc1 (centres undefined) | -21.8% (inactive) | 
Cn1c(=O)c2cc(NC(=O)NCCc3cccs3)ccc2n1Cc1cccc(C(F)(F)F)c1 | -29% (inactive) | 
COC(=O)c1ccccc1N=NNc1ccc([N+](=O)[O-])cc1 | 5.48% (inactive) | 
Cc1ccccc1N1C(=O)C2ON(c3ccccc3)C(c3ccncc3)C2C1=O (centres undefined) | 4.69% (inactive) | 
CC1(C(=O)NS(=O)(=O)c2ccc3ccccc3c2)CCN1C(=O)C1(c2ccc(Cl)cc2)CCC1 (centres undefined) | 23.1% (inactive) | 
O=C(NCCc1cccc(F)c1)C1CC(O)CN1C(=O)Nc1ccccc1 (centres undefined) | 4.64% (inactive) | 
